Assay outcomes deposited in PubChem BioAssay by Broad Institute.
MITF TRPM1 HTS: activators of MITF-driven TRPM1 promoter reporter, primary screen, cell-based, SK-MEL-5, luciferase, single point. SK-MEL-5 TRPM1-promoter luciferase, 24 h; % of positive control, neutral wells = 0. AID 588334, 2011. actives 0.75% (n = 300,000). activation, % at 12.5 µM;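 active = mean activation of at least 80% with every replicate also reaching 80%; inconclusive = mean reaches 80% but some replicate falls short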;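 note: 0% = neutral control wells and 100% = parthenolide positive control wells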
Wnt bcat act: Wnt/beta-catenin pathway activators, primary screen, cell-based, plate reader, single point | actives 1.2% (n = 300,000) | Wnt/beta-catenin reporter cell assay, activator | activation, % at 9.35 µM; in the data active = activation above about 30%, passing the limit was not always enough; inconclusive = no clear call, values can overlap the other calls;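 note: 0% = neutral control wells and 100% = positive control wells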
HSF-1 act: HSF-1 activators, primary screen, NIH3T3-HGL cells, MG132 stress, luminescence, single point. NIH3T3-HGL HSF-1 luciferase reporter, 8 h; 100% = twice DMSO control signal. activation, % at 9 µM. actives 1.7% (n = 300,000);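 active = mean replicate activation of at least 50% with a set share of replicates each reaching 50%; inconclusive = only one of those two conditions met; inactive = mean below 50% and too few replicates reaching it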;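 note: 0% = median of the neutral control wells and 100% = twice that signal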
esBAF inh: Bmi1 luciferase reporter increase in mESCs, primary screen, esBAF inhibitor project, mouse ES cells, Bmi1 luciferase knock-in, single point | actives 2% (n = 350,000) | 24 h; 100% = twice the neutral-well signal | reporter increase, % at 12.5 µM; in the data active = activation above about 40%; inconclusive = no clear call, values can overlap the other calls;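 note: 0% = median of the plate's neutral control wells and 100% = double that signal; a rise in the Bmi1 reporter signal indicates esBAF inhibition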
HSF1 inh: HSF1 inhibitors in luciferase reporter cells, primary screen, cell-based, NIH3T3, luminescence | NIH3T3-HGL HSE-luciferase, MG132-induced, luminescence 8 h; active compounds read low | activity change, negative = inhibition, % at 7.5 µM (by protocol) | actives 0.77% (n = 300,000);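 active = more than half of replicate wells show activity change below -50%, luminescence cut by over half; inconclusive = some wells, but at most half, below -50%; inactive = no replicate well below -50%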;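 note: luciferase reports HSF-1 transcriptional activity via heat shock element; 0% = median of DMSO wells and -100% = zero luminescence signal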
The depositor's hits bear a star. In the library only some 3.9% were active in any assay of this set; here they are far more common.

How did CC/C(=N\NS(=O)(=O)c1ccc(C)cc1)c1ccco1 do in these assays?
MITF TRPM1 HTS: -12; Wnt bcat act: 6; HSF-1 act: -72; esBAF inh: -4; HSF1 inh: -64*

What do the screens show for `CCCn1c(-c2nonc2N)nc2ccccc21`?
Wnt bcat act: -8; HSF-1 act: -29; esBAF inh: -9; HSF1 inh: -23

Results for COCCN1Cc2cc3cc(C)ccc3nc2SC1=Nc1ccc(OC)cc1 ?
MITF TRPM1 HTS: 17; Wnt bcat act: 0; HSF-1 act: 5; HSF1 inh: -2

Results for CCOc1ccc(/C=N/N2C(=O)C(CC(=O)Nc3ccc(F)cc3F)SC2=NC)cc1OC (configuration not stated) ?
MITF TRPM1 HTS: -33; Wnt bcat act: -3; HSF-1 act: 60*; esBAF inh: -12; HSF1 inh: 22

What do the screens show for `Cc1ccc(/C=C2\SC(=S)N(CCC(=O)NNC(=O)c3ccccc3O)C2=O)cc1`?
MITF TRPM1 HTS: -22; Wnt bcat act: -6; HSF-1 act: -3; esBAF inh: -9; HSF1 inh: -14

Results for Brc1ccc(/C=N/Nc2ccccn2)cc1 ?
MITF TRPM1 HTS: 50; Wnt bcat act: 16; HSF-1 act: 50; esBAF inh: 70*; HSF1 inh: 12

What do the screens show for `Cc1ccc(S(=O)(=O)CCN2CCN(c3ccccc3)CC2)cc1`?
MITF TRPM1 HTS: 8; Wnt bcat act: -3; HSF-1 act: 120*; esBAF inh: -1; HSF1 inh: 96

How did CC=Cc1ccc2n(c1=O)C[C@@H]1[C@@H](CO)[C@H](C(=O)N3CCCCC3)N(CC3CC3)[C@H]21 (mixture of isomers) do in these assays?
esBAF inh: -1

How did Cc1ccccc1-n1c(C)nnc1SCc1nc2ccccc2s1 do in these assays?
MITF TRPM1 HTS: 26; Wnt bcat act: 20; HSF-1 act: 44; esBAF inh: 69*; HSF1 inh: 22

Results for CCCCn1c(CN2CCN(c3cccc(Cl)c3)CC2)nc2c1c(=O)[nH]c(=O)n2C ?
MITF TRPM1 HTS: -26; Wnt bcat act: -9; HSF-1 act: -14; esBAF inh: -12; HSF1 inh: -3

How did Cc1cccc(C(=O)NC(=S)NNC(=O)Cc2ccccc2)c1 do in these assays?
MITF TRPM1 HTS: 3; Wnt bcat act: 12; HSF-1 act: 10; HSF1 inh: 5

What do the screens show for `COc1ccc(C(=O)/C=C/Nc2cc(C)on2)c(OC)c1`?
HSF-1 act: -66; esBAF inh: 66*; HSF1 inh: -58*

What do the screens show for `CCCN1[C@H](C(=O)NCCCN(C)C)[C@@H](CO)[C@@H]2Cn3c(ccc(C4=CCCCC4)c3=O)[C@@H]21`?
esBAF inh: 2

Results for Cc1ccc(NC(=O)CN(C)C(=O)CCOc2cccc(C)c2)cc1 ?
MITF TRPM1 HTS: 6; Wnt bcat act: 31*; HSF-1 act: -24; HSF1 inh: 5

How did O=C(CCN1CCCCC1)NCC[C@H]1CC[C@H](NC(=O)Nc2ccc(F)cc2)[C@H](CO)O1 do in these assays?
esBAF inh: 0

Results for CCOc1cc(C2NN=C(c3ccccc3)S2)ccc1OCc1ccc(F)cc1 (configuration not stated) ?
MITF TRPM1 HTS: 44; HSF-1 act: 56*; esBAF inh: inconclusive; HSF1 inh: 30

What do the screens show for `O=C(C[C@H]1CC[C@H]2[C@@H](COC[C@H](O)CN2C(=O)Nc2ccc(Cl)c(Cl)c2)O1)NCc1ccc(Cl)cc1`?
esBAF inh: 3

What do the screens show for `NC(=O)C[N+]1(CC#CC(O)(c2ccccc2)c2ccccc2)CCCC1`?
MITF TRPM1 HTS: 2; Wnt bcat act: -1; HSF-1 act: -75; esBAF inh: -8; HSF1 inh: -69*

Results for CCN(CC)c1ccc(/C=N/n2nnnc2N)c(O)c1 ?
MITF TRPM1 HTS: 20; HSF-1 act: 15; esBAF inh: 44*; HSF1 inh: 0

How did N#Cc1ccc(C23OCCN2CCn2nc4ccccc4c23)cc1 (configuration not stated) do in these assays?
MITF TRPM1 HTS: -22; Wnt bcat act: -2; esBAF inh: 3

How did CC(=O)c1ccc(NC(=O)CCc2c(C)nc3ncnn3c2C)cc1 do in these assays?
MITF TRPM1 HTS: 17; Wnt bcat act: 23; HSF-1 act: 19; esBAF inh: 48*; HSF1 inh: 1

What do the screens show for `C/C(N)=C(/C#N)C(=O)COC(=O)c1cc(C)n(-c2ccc(F)cc2)c1C`?
MITF TRPM1 HTS: 69; Wnt bcat act: -3; HSF-1 act: 84*; esBAF inh: 67*; HSF1 inh: 52
